Hits are enriched below; roughly 8.8% of the tested compounds scored in any of these assays.
HT1080 IDH1KD tx: qHTS for induction of synthetic lethality in tumor cells producing 2HG: qHTS for the HT-1080-IDH1KD cell line | HT-1080 IDH1 knockdown viability, ATP luminescence, 48 h | Potency, µM (titrated, usually from 46.1 µM), for inactives: top-dose activity, negative = toxicity, most hits filed as cytotoxic | AID 686971, 2013 | hit rate 2% among 360,000;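 also: potency is read from the fitted curve at half-maximal effect; 0% = DMSO wells and -100% = cell-free medium wells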
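IDH1KD HT-1080 cells, 750/well, RPMI + 5% FBS; compound pinned after 2 h settling; 48 h, 37 °C; CellTiter-Glo luminescence; % activity normalised to DMSO and no-cell wells; curves fitted, classed by r2 and efficacy.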
KB-3-1 cytotox: qHTS assay for MDR1-selective chemotherapeutics: Primary screen using the parental adenocarcinoma cell KB-3-1; hit rate 1.4% among 400,000; Potency, µM (titrated, usually from 46.1 µM), usual class: cytotoxic; KB-3-1 viability, CellTiter-Glo ATP luminescence, 72 h; also: potency is read from the fitted curve at half-maximal effect; nearly all actives have a fitted effect of over 60% in size
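Cells are dispensed, compounds pinned in, plates held at 37 °C for 72 h, then CellTiter-Glo is added and luminescence read after 10 minutes. Cell line: parental KB-3-1 in phenol-red-free DMEM, 10% FBS.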
IL1B secr inh: qHTS for Inhibitors of Inflammasome Signaling: IL-1-beta AlphaLISA Primary Screen | THP-1 LPS/ATP IL-1B secretion, AlphaLISA, 16 h; stronger effect = lower value | activity change, % at 57.5 µM | hit rate 4.7% among 360,000; in the data active = activity change below about -50%; inconclusive = mostly about -30% to -49%
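Secreted IL-1B measured by AlphaLISA bead assay after 16 h compound exposure of THP-1 cells; compounds (final up to 57.5 uM) added 1 h before LPS (250 ng/mL) and ATP (1.25 mM) stimulation; lower signal means less secretion.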
HT1080NT lethal: qHTS for induction of synthetic lethality in tumor cells producing 2HG: qHTS for the HT-1080-NT fibrosarcoma cell line. HT-1080-NT fibrosarcoma viability, CellTiter-Glo ATP luminescence, 48 h. Potency, µM (series often up to 46.1 µM), for the others: at the top dose activity, negative = less viability, usual class: cytotoxic. hit rate 1.6% among 360,000;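 also: NT is the 2HG producing partner of a matched IDH1 knockdown line; potency is read from the fitted curve at half-maximal effect; 0% = DMSO-treated cells and -100% = media-only wells without cells; nearly all actives have a fitted effect of over 55% in size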
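Compounds were tested in concentration-response format on HT-1080-NT cells for 48 hours at 37 degrees C. Cell viability came from CellTiter-Glo luminescence; curves were classified by r2, response magnitude and activity.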
KB-V1 cytotox: qHTS assay for MDR1-selective chemotherapeutics: Primary screen using the drug-selected MDR subline cells KB-V1; KB-V1 MDR cells viability, CellTiter-Glo, 72 h; Potency, µM (top dose mostly 46.1 µM), hits mostly cytotoxic; hit rate 3.4% among 400,000; AID 1347076, 2019; also: potency is read from the fitted curve at half-maximal effect; nearly all actives have a fitted effect of over 60% in size
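Cytotoxicity toward P-gp-expressing KB-V1 cells was determined as loss of CellTiter-Glo luminescence after 72 h at 37 degrees C. Compounds were tested in quantitative HTS format across a concentration range, with curves fitted to normalized data.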
Numbers without * were called inactive; i = inactive; u = inconclusive; x = not tested or not shown; ! = repeats disagree; [ ] = another dose, or the depositor's remark. Unless noted, calls follow the shape of the dose curve; as a rule, active = well fitted curve in the direction sought with a large enough effect; inconclusive = small, poorly fitted or top-dose-only effect, or another doubt; inactive = no such curve, though single readings can be large; an effect the other way counts as inactive or inconclusive. Unless noted, % is scaled to controls: 0 for no effect and ±100 for the full control effect.

SMILES	HT1080 IDH1KD tx	KB-3-1 cytotox	IL1B secr inh	HT1080NT lethal	KB-V1 cytotox
Cc1ncoc1C(=O)NCC1=C(c2ccc(S(C)(=O)=O)cc2)C[C@@H]2CC[C@H]1N2CCOc1ccccc1	-1%	i	11	7%	i
O=P(c1ccccc1)(c1ccccc1)N(c1ccccc1)c1ccccc1	u	i	12	-13%	i
COC(=O)C1=C(c2c(C)noc2C)C[C@@H]2CC[C@H]1N2C(=O)N1CCCC1	u	i	12	21%	u
O=C1C=C2C=C[C@@H]3CC2(O1)[C@H]1CCCCN31	u	u	-96*	-25%	u
CC(=O)O[C@H]1C[C@@H]2OC3C=C(C)CCC3(C)[C@@]1(C)[C@@]21CO1 (stereo partly drawn)	x	2.3µM*	-100*	u	1.6µM*
Cc1[nH]c2ccccc2c1CCNCc1cccnc1	10%	i	-5	11%	i
CCOC(=O)[C@]12Cc3ccc(C)cc3[C@H]1N(C1CCCCC1)C(=O)c1cc(OC)ccc12	3.3µM*	u	-116*	4.1µM*	4.6µM*
CC(C)CNC(=O)/C=C/C=C/CCCCCC/C=C/c1ccc2c(c1)OCO2	6%	i	11	0%	i
Fc1ccc(N2Cc3ccccc3-n3nncc3C2)cc1	-18%	i	-4	-17%	i
CN1CCN(Cc2ccccc2Sc2ccccc2)CC1	-1%	i	-80*	-5%	21µM*
Cc1c(P(=S)(c2ccccc2)c2ccccc2)[n+]2ccccc2n1C	-20%	2.6µM*!	-1	-22%	u
CC1CN2C(=O)C1(c1ccccc1)C(=O)NC2=S (stereo not drawn)	9%	i	10	7%	i
COc1cccc(C(c2nnnn2C(C)(C)C)N2CCC3(CC2)C(=O)NCN3c2ccccc2)c1OC (stereo not drawn)	u	i	u	u	i
COc1ccc2cc1Oc1ccc(cc1)C[C@H]1c3cc(c(OC)cc3CCN1C)Oc1c(OC)c(OC)cc3c1[C@@H](C2)N(C)CC3	-14%	i	u	-19%	i
O=C(O)c1[nH]c(=O)[nH]c(=O)c1F	u	7.3µM*	33	-12%	i
C=CCNC(=O)c1ccccc1NC(=O)c1ccc(Cl)c(S(=O)(=O)Nc2cc(C)ccc2C)c1	u	i	26	u	21µM*
COc1cc([C@@H]2c3cc4c(cc3[C@H](OC(C)=O)[C@H]3COC(=O)[C@@H]23)OCO4)cc(OC)c1OC	x	0.65µM*	x	x	u
CCOC(=O)C(C(=O)OCC)C(Nc1ccc(Br)cc1)c1ccccc1 (stereo not drawn)	13µM*	u	-71*	u	i
Cc1nc2ccccn2c1P(=S)(c1ccccc1)c1ccccc1	x	i	x	x	u
C=C1C(=O)O[C@H]2[C@H]1[C@H](OC(=O)CC(=O)O[C@@H]1C[C@@H](C)[C@@H]3C=CC(=O)[C@@]3(C)[C@H]3OC(=O)C(=C)[C@H]13)C[C@@H](C)[C@H]1C=CC(=O)[C@]12C	u	i	-105*	u	i
Cc1c(C(=O)N2CCC3(CC2)OCCO3)sc2ncnc(N3CCN(c4ccccn4)CC3)c12	7%	i	-81*	0%	i
CC(C)N(C(=O)CCl)c1ccccc1	u	u	-51*	3.7µM*	u
CCc1ccc(NC(=O)c2cccn(Cc3cccc([N+](=O)[O-])c3)c2=O)cc1	x	u	x	x	i
CCOC(=O)[C@]12Cc3c(cc(OC)c(OC)c3OC)[C@H]1N(C1CCCCC1)C(=O)c1ccccc12	2.9µM*	3.3µM*	-113*	3.3µM*	u
CCOC(=O)n1c(=O)oc2ccc(Cl)cc21	u	i	-7	-5%	i
SMILES	HT1080 IDH1KD tx	KB-3-1 cytotox	IL1B secr inh	HT1080NT lethal	KB-V1 cytotox
CC(C)c1cccc(C(C)C)c1OCCn1ccnc1	-13%	i	16	-1%	23µM*
COC(=O)C1=C(c2ccc(OC)c(OC)c2)C[C@@H]2CC[C@H]1N2C(=O)NCc1cccc2ccccc12	-4%	i	-23	-5%	i
CCC(C)N1CCN(C(=O)COc2ccc3ccccc3c2)CC1 (stereo not drawn)	1%	i	-13	5%	i
O=C(CN1CCN(C(=O)COc2cccc(F)c2)CC1)Nc1ccc(Cl)c(C(F)(F)F)c1	-2%	i	u	-6%	i
CC(Cc1ccccc1)NCC(=O)Nc1cc(N(C)C)nc2ccccc12 (stereo not drawn)	23µM*	i	x	u	u
CCOc1ccc(CN2CCCC(C(=O)c3ccccc3OC)C2)cc1 (stereo not drawn)	-26%	i	-58*	-25%	i
CCOC(=O)[C@]12Cc3cc(Cl)ccc3[C@H]1N(C1CCCCC1)C(=O)c1cc(OC)ccc12	1.8µM*	1µM*	-110*	2.3µM*	5.8µM*
CC(Cc1ccccc1Sc1ccccc1)N(C)C (stereo not drawn)	-26%	i	u	-11%	i
O=C1C(c2ccccc2)=C(N2CC2)c2ccccc21	-4%	i	-11	5%	i
CC(C)CCOP(=O)(c1ccc(N(C)C)cc1)C(O)c1ccc(Cl)cc1Cl (stereo not drawn)	16µM*	u	-88*	23µM*	u
O=C(c1sc2ccccc2c1Cl)N1CCC2(CC1)OCCO2	-27%	i	14	0%[9.24 µM]	i
COc1ccc2[nH]c(C)c(CCNCc3cn(C)c4ccccc34)c2c1	u	u	-86*	u	u
C[C@]12CCC3C(CC[C@@H]4[C@H]5O[C@H]5CC[C@]34C)C1CC[C@@H]2O (stereo partly drawn)	-1%	i	22	-24%	i
Cc1cccc(OCC(=O)N2CCN(Cc3cc(=O)n4nc(-c5ccccc5Cl)sc4n3)CC2)c1	x	i	x	x	i
c1ccc(Cn2ccnc2)cc1	1%	i	37	-4%	i
ClCCN(CCCl)c1ccc(/C=C/c2sc3ccccc3[n+]2CCCCI)cc1	x	u	x	x	i
CCCCCCC(C)(C)c1ccc([C@@H]2C[C@H](O)CC[C@H]2CCCO)c(O)c1	4.6µM*	u	-67*	2.6µM*	u
CC(C)CC(NC(=O)C1CCCCC1)C(=O)N1CCC2(CC1)OCCO2 (stereo not drawn)	4%	i	-7	-4%	10µM*
Nc1c2c(nc3sc4c(c13)CCCC4)CCCC2	u	i	-88*	u	i
CC(=O)Nc1ccccc1C(=O)OCc1cccc(F)c1	11%	i	43	10%	i
